Measured values taken from PubChem BioAssay AID463190 (Sanford-Burnham Center for Chemical Genomics, 2010).
Screen size: about 330,000 compounds; about 7,300 (2.2%) were called active. What follows is part of a selection rich in actives, with near analogues and random picks from the rest. Unmarked numbers belong to inactive results.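 The calls were made as follows: active = inhibition of at least 40%; inactive = the rest.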

Experiment: growth inhibition of tim10-1 ts yeast – luminescence, uHTS, primary screen (AID 463190);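 also: mutant grown at 25 °C; 0% = DMSO wells with yeast and 100% = wells holding no yeast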
Conditions: S. cerevisiae tim10-1 ts strain growth, BacTiter-Glo, 24 h; at 20 µM; hits give high values

Compound | inhibition
CC(NC(=S)Nc1ccccc1)C1COc2ccccc2O1 (stereo not drawn) | 44.1% (active)
COc1ccc2nc(NC(=O)[C@@H]3CCCN3C(=O)c3cccs3)sc2c1 | 45.4% (active)
O=C(Nc1ccccc1)c1ccc2c(c1)OCCCO2 | 5.55%
O=C(c1cc2cc(Br)cc(Br)c2oc1=O)N1CCOCC1 | 7.28%
CC(C)N(C(=O)Cn1cc(S(=O)(=O)CC(=O)N2CCOCC2)c2ccccc21)C(C)C | -3.3%
OC(CNCC1CCCO1)Cn1c2ccc(Br)cc2c2cc(Br)ccc21 (stereo not drawn) | 45.7% (active)
COC(=O)c1cc(OCC(=O)NC2CCCc3ccccc32)cc(C(=O)OC)c1 (stereo not drawn) | 11.9%
O=C(CNC(=O)c1ccccc1)NCC(=O)OCc1ccc(Cl)cc1 | -23.2%
Cc1cc(NC(=O)CSc2nc(C(C)C)nc3sc4c(c23)CCC(C)C4)no1 (stereo not drawn) | 4.7%
CC(=O)Cc1nsc(NC(=O)c2csc3c2CCCC3)n1 | 41.9% (active)
Cc1nc(Cl)c2oc3ccccc3c2n1 | 0.846%
CCOC(=O)Cc1csc(NC(=O)CSc2nnc(-c3cccnc3)n2Cc2ccco2)n1 | 13.4%
O=C(CCCC(=O)N1CCN(c2cccc(Cl)c2)CC1)c1ccccc1 | 29.5%
CC(C)(C)NC(=O)NC(=O)COC(=O)C1c2ccccc2Oc2ccccc21 | 23.3%
O=C(NC(=S)NC1CCCCC1)c1ccc(Cl)cc1 | 34.7%
Fc1cccc(Cl)c1CSc1ccc(-c2ccco2)nn1 | 45.4% (active)
C=CCCC(=O)Nc1nc(C)c(-c2csc(Nc3ccc(Cl)cc3)n2)s1 | 41.2% (active)
CCN(CC(=O)Nc1ccccc1C(=O)NC1CC1)Cc1cccs1 | 17.5%
Cc1nnnn1/C(=C\c1ccccc1)C(=O)OCC(=O)N1CC2(C)CC1CC(C)(C)C2 (stereo not drawn) | 56.1% (active)
COc1ccc(NC(=O)/C(Cl)=C(/Cl)S(=O)Cc2ccc(C)cc2)cn1 (stereo not drawn) | 30.1%
O=C(O)CSC(NC(=O)c1cccnc1)(C(F)(F)F)C(F)(F)F | -2.15%
CS(=O)(=O)c1ccc(C(=O)OCC(=O)NNC(=O)COc2ccc(Cl)cc2)cc1 | -15.1%
CCOc1ccc(NC(=O)C2CC(=O)N=C(N)S2)cc1 (stereo not drawn) | 3.69%
Cc1cc(C)cc(NC(=O)C2CCCN(S(=O)(=O)c3ccc4[nH]c(=O)ccc4c3)C2)c1 (stereo not drawn) | -13.6%

Compound | inhibition
CCOC(=O)NNc1cc(C(F)(F)F)ccn1 | -3.69%
CC1CCN(C(=O)c2ccc(CSc3ccc(Cl)cc3)cc2)CC1 | 24.5%
COc1cc(/C=N/NC(=O)Cc2ccccc2)cc(OC)c1OC | 2.14%
CC(C)CNS(=O)(=O)c1ccc(CCC(=O)NCc2ccc(Cl)cc2)cc1 | 8.22%
O=C(O)CSCc1ccc(C(=O)O)o1 | 3.55%
COc1ccc(C(=O)NC(=S)N2CCNC(=O)C2CC(=O)OC(C)C)cc1 (stereo not drawn) | -10.3%
CC(=O)Oc1c(C(=O)c2nnc(C)o2)c(=O)n(Cc2ccccc2)c2ccccc12 | 7.1%
O=C1c2ccccc2C(=O)c2c1cccc2N1CCN(Cc2ccccc2)CC1 | 49.4% (active)
Cc1nc(NC(=O)c2cccc(Cl)c2)sc1-c1csc(Nc2cccc(Cl)c2)n1 | -8.28%
CC(C)(C)CN1CCNC(=O)C1CC(=O)NC1Cc2ccccc2C1 (stereo not drawn) | 16.6%
C/C(N)=C(/C#N)C(=O)COC(=O)c1cc(-c2ccc(C)cc2)nc2ccccc12 | 11.4%
CCOC(=O)c1nnn(-c2nonc2-n2cccc2)c1CN1CCC(C(=O)OCC)CC1 | 31.9%
COC(=O)N(NC(=O)C(O)(C(C)C)C(C)C)c1ccccc1 | -7.63%
CN(C)C(=O)c1ccc(NC(=O)c2ccccc2-c2ccccc2)cc1 | 3.15%
OCC[C@H]1C[C@H](O)[C@@H](O)[C@]2(Cc3ccccc3CO2)O1 | 19%
CCCc1nnc(NC(=O)CCC(=O)NC2CC2)s1 | 10.7%
COc1ccc(/C=C2\SC(=S)N(CCC(=O)Nc3cccc(C(=O)O)c3)C2=O)cc1OC | 21.8%
Cc1ccccc1Nc1nc(-c2cccnc2)cs1 | -3.25%
COc1ccccc1C(=O)NCCn1cc(SCC(=O)NCc2ccco2)c2ccccc21 | 29.1%
NC(=O)c1ccc(Nc2ccc3nonc3c2[N+](=O)[O-])cc1 | -0.57%
COc1ccc(NS(=O)(=O)c2ccc3oc(SCC(N)=O)nc3c2)cc1 | 6.21%
C=CCn1c(SCC(=O)Nc2ccc(NC(C)=O)cc2)nc2sc(C)c(C)c2c1=O | 15.8%
O=C(CCNS(=O)(=O)c1ccccc1C(F)(F)F)NCc1ccc2c(c1)OCO2 | 23.1%
Cc1onc(-c2ccccc2Cl)c1C(=O)OCC(=O)c1ccccc1 | 11.7%

Compound | inhibition
O=C1[C@@H](c2ccccc2)[C@@H](c2ccccc2)N1c1cccnc1 | 66.6% (active)
N/C(=N\OC(=O)Cc1ccccc1[N+](=O)[O-])c1ccc(Br)cc1 | 57% (active)
O=C1CC2(CC(c3ccc(Cl)cc3)=NO2)C(=O)N1c1ccccc1 (stereo not drawn) | -3.93%
COCCNC(=S)N/N=C/c1c(C)[nH]c2ccccc12 | 16.2%
O=C(Nc1nnc(CCOCCOCCc2nnc(NC(=O)c3ccco3)s2)s1)c1ccco1 | -13%
COc1ccc(C(=O)COC(=O)CNC(=O)c2cccs2)cc1Br | -2.83%
Cc1ccc(C(=O)O/N=C(\N)c2ccccn2)cc1Cl | 26.8%
CCCC1CCC(=NNC(=S)NCCc2ccccc2)CC1 (stereo not drawn) | -25.5%
c1ccc2c(c1)CCc1snnc1-2 | -9.47%
COc1cccc(NC(=O)CN2CCN(CC(=O)Nc3ccccc3Cl)CC2)c1 | 19.6%
CCOC(=O)CCCCCC(=O)Nc1ccc2c(c1)CC(=O)N([C@@H](C)CO)C[C@H](C)[C@@H](CN(C)Cc1ccccc1)O2 | -5.39%
Cc1[nH]n(-c2ccc([N+](=O)[O-])cc2)c(=O)c1C=NCCN1CCN(C(=O)c2ccccc2F)CC1 | 42.3% (active)
COc1ccc(-n2c(SCC(=O)OC(C)C)nnc2-c2ccccn2)cc1 | 34.2%
Cc1cc(C)n2nc(CNS(=O)(=O)c3c(F)c(F)c(F)c(F)c3F)nc2n1 | 3.29%
COc1ccc2[nH]c3c(c2c1)CCN1C(=O)C(CC(=O)NCc2cccc(C(F)(F)F)c2)C[C@H](C(=O)N2CCOCC2)[C@@]31C (stereo partly drawn) | 11%
CCc1ccc(-c2cc3c(=O)n(CC(=O)NCCCN4CCN(Cc5ccccc5)CC4)nc(C)n3n2)cc1 | 43.7% (active)
COc1ccc(CNC(=O)/C(C#N)=C/c2cccc(OC)c2OC)cc1 | 63.8% (active)
Cc1cccc([C@H]2[C@@H]3C=CC[C@@H](C)[C@@H]3C(=O)N2Cc2ccccc2)c1 | 33.1%
Cc1cccc(NC(=O)Nc2cccc(Oc3c(F)c(F)c(F)c(F)c3F)c2)c1 | 21.3%
O=[N+]([O-])c1ccc(S(=O)(=O)Nc2cccc(-c3ccc(N4CCCC4)nn3)c2)cc1 | 11.6%
CC(=NCc1ccco1)C1=C(O)c2ccccc2C1=O | 34.3%
O=C(NCc1ccco1)C1(c2ccc(Cl)cc2)CCCC1 | 29.4%
COC(=O)c1c(-c2ccsc2)oc2ccc(-c3cc(OC)c(OC)c(OC)c3)cc12 | 28.1%
Nc1ccccc1/C=N\N=C/c1ccccc1N | 7.02%

Compound | inhibition
COc1ccc(CN2CCN(Cc3ccc(OC)c(OC)c3OC)CC2)cc1 | -1.36%
Cc1ccc(-c2csc(NC(=O)C3=COCCO3)n2)cc1C | 40.5% (active)
CC(C)(C)NC(=O)NC(=O)COC(=O)C1(C)CC1(Cl)Cl (stereo not drawn) | 21.3%
Cc1ccc2c(c1)c1ncn(CCC3=CCCCC3)c(=O)c1n2C | 22.5%
COc1ccc(-n2c(=O)[nH]c3cc(C(=O)NCCc4ccc(OC)c(OC)c4)ccc3c2=O)c(OC)c1 | 7.83%
CC(=O)Nc1ccccc1OC(=O)N1CCOCC1 | -3.71%
Cc1ccc2cc(C#N)c(NCCNC(=S)NCCCN3CCOCC3)nc2c1 | -0.527%
NNC(=O)c1oc2nc(-c3ccccc3)cc(-c3ccco3)c2c1N | 19.9%
CCC1(CC)Cc2ccccc2-c2nc(CCl)[nH]c(=O)c21 | 27.6%
COC(=O)c1ccc(S(=O)(=O)N2CCc3ccccc3C2)cc1 | -7.78%
Cc1ccc(-c2csc(NC3OC(=O)c4ccccc43)n2)cc1 (stereo not drawn) | 5.08%
Cc1ccc(C(=O)Nc2c(C#N)c(C)c(C)n2Cc2ccccc2)cc1 | 17.9%
Cc1cc(C)n(S(=O)(=O)c2cccc([N+](=O)[O-])c2)n1 | 12.8%
CCOc1ccc2ccccc2c1/C=N/NC(=O)c1c(C)cc(C)[nH]c1=O | 2.15%
O=S(=O)(Nc1ccc(O)c2ccccc12)c1ccc(OC(F)(F)F)cc1 | 42.5% (active)
COc1ccc(/C(N)=N/OC(=O)CCCc2ccccc2)cc1 | 45.1% (active)
COc1ccc(OC)c(-c2c(=O)n(OCc3ccccc3Br)c3ccccc3[n+]2[O-])c1 | 47.1% (active)
C/C(=N\Nc1nc(Nc2ccccc2)nc(N2CCOCC2)n1)c1cccs1 | 41.3% (active)
Cc1nc2ccccc2cc1OCc1ccc(F)cc1 | 40.5% (active)
COc1ccc(NC(=O)CN(C)C(=O)c2n[nH]c3ccccc23)cc1 | 9.05%
COc1cc(N=Cc2c(O)[nH]c3ccccc23)cc(OC)c1OC | 44% (active)
